A selection: hits, their analogues and other compounds. The true share with any hit is near 7.4%.
D1 mod – allosterically modulates the human D1 dopamine receptor; P21728; HEK293 D1, CRE-luciferase, dopamine EC30 potentiation; actives deviate in either direction; B-score at 10 µM; hit rate 5.9% among 58,000; AID 641;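 active = luminescence count or its row- and column-corrected plate score outside the 99.7% band of the plate's sample wells, on either side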
M1 agonist – M1 muscarinic receptor agonism. B-score at 10 µM. hit rate 3% among 64,000. CHO-M1 cells, Fluo-4 calcium fluorescence, agonist mode; active compounds read high. AID 626;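 active = fluorescence rise, raw or as B-score row- and column-corrected plate score, outside the 99.7% band of its plate's samples, either direction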
FXIa mix inh – inhibitors of human coagulation factor XIa, pooled mixtures; P03951; purified FXIa, fluorogenic substrate; inhibition, % at 5 µM; hit rate 0.19% among 62,000;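 also: each value is inhibition by a whole ten-compound pool holding the compound; 0% = enzyme with no mixture and 100% = wells lacking enzyme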
FXIIa mix inh – blocks human factor XIIa in pooled compound mixtures; P00748; purified FXIIa, fluorogenic substrate; inhibition, % at 5 µM; hit rate 0.2% among 62,000;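 also: 0% = enzyme without compound and 100% = no enzyme blank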
Target sequence (P00748 20-372 limits assumed): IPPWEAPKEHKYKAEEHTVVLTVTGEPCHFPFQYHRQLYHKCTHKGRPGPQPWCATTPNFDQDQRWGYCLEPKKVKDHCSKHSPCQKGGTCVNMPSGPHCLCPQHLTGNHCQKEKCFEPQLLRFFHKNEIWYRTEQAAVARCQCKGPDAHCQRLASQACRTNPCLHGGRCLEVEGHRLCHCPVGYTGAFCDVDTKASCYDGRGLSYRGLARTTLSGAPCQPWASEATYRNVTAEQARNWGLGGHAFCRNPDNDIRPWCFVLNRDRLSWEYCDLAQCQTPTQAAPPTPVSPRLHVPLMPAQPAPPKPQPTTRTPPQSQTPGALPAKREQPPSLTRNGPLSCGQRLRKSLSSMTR
Target sequence (P00748 373-615 limits assumed): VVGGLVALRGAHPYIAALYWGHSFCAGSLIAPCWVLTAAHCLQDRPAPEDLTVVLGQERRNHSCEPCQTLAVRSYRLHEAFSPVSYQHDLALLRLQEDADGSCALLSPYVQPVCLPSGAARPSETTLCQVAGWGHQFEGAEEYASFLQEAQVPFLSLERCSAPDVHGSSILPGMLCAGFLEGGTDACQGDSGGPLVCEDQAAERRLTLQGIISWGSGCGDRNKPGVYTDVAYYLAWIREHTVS
M1 antagonist – antagonists of rat M1 muscarinic receptor; P08482; CHO-M1 cells, Fluo-4 calcium, ACh EC80 antagonist mode; active compounds read low; B-score at 10 µM; hit rate 3.4% among 64,000; AID 628;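 active = calcium fluorescence response, raw or row-and-column corrected B-score, differing from the plate sample mean either way at a set confidence level, mostly lower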
DAT uptake mod – changed human dopamine transporter uptake under cocaine IC80 | Q01959 | LLC-PK1 hDAT cells, [14C]-dopamine uptake with cocaine IC80; actives deviate in either direction | B-score at 10 µM | hit rate 1.3% among 110,000 | AID 449768;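 active = Z score or B-score, a plate-position-corrected score, falls beyond the plate's 99.7% confidence bounds, in either direction; inactive = both scores lie inside the 99.7% bounds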;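 also: scored against the spread of the other compound wells on the same plate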
M1 agonist conf – rat M1 muscarinic agonism, confirmation | shares compounds with M1 agonist | CHO-M1 cells, Fluo-4 calcium fluorescence, agonist mode; actives lie on both sides | fluorescence change (max-min) at 10 µM | hit rate 19% among 1,700;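 active = fluorescence change differs from the solvent-only DMSO control mean at a set confidence level in both duplicate runs; inconclusive = differs from solvent-only control mean in just one of two runs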;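 also: an EC20 dose of acetylcholine follows compound addition during the same imaging run; raw fluorescence intensity difference in instrument units with no normalization to controls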
M4 ag counter – rat M4 muscarinic agonism, M1 counter-screen; shares compounds with M1 agonist; CHO M4/Gqi5 cells, Fluo-4 calcium fluorescence, agonist mode; actives lie on both sides; fluorescence change (max-min) at 10 µM; hit rate 9% among 1,700; AID 1741;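 active = fluorescence change differing from the plate's solvent-only control wells at 99.7% confidence in both duplicates, whether higher or lower; inconclusive = differs from solvent controls in only one of two duplicates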
* marks the source's active call; other numbers are inactive results; ? = inconclusive; . = no result shown. Rule as the data show it, unless noted: active = inhibition above about 20% (passing the limit was not always enough); inactive = the rest.

SMILES	D1 mod	M1 agonist	FXIa mix inh	FXIIa mix inh	M1 antagonist	DAT uptake mod	M1 agonist conf	M4 ag counter
CCOC(=O)N1CCC(NC(=O)CSCc2nc(-c3ccc(OC)c(OC)c3)oc2C)CC1	1.3	0.81	-2	1	0.088	.	.	.
COc1ccc(-c2cc(C(=O)N3CCOCC3)c3cc(C)ccc3n2)cc1	-1.5	4.1*	3	-1	-0.33	1.5	-9	-33
CCC1CCCCN1S(=O)(=O)c1ccc(S(=O)(=O)N(Cc2cccs2)C2CC2)cc1 (stereo not given)	0.032	9.7*	9	-3	-1.9*	-0.45	-31*	-72*
Cc1cc(C(=O)CSc2nc3ccccc3c(=O)n2C)c(C)n1Cc1ccc2c(c1)OCO2	-2.9	5.7*	3	9	-0.28	-1	-19	-1.2
Cc1ccc2c3c(c(SCC(=O)Nc4nonc4C)nc2c1)CCCC3	0.77	0.94	-2	5	-0.84	0.79	.	.
COc1ccc(-c2cc(C(F)(F)F)n3nc(C(=O)NCCCn4ccnc4)cc3n2)cc1	.	.	.	.	.	0.75	.	.
COCCN(CC(=O)NC1CCCCC1)C(=O)c1csnn1	.	.	.	.	.	-1.4	.	.
COc1ccc(C(O)c2nccn2C)cc1 (stereo not given)	.	.	.	.	.	0.56	.	.
O=C(Nc1ccc2nc(-c3ccco3)c(-c3ccco3)nc2c1)N1CCCCCC1	-4.5*	30*	1	3	-4.6*	0.048	362*	?
O=C(NCC1CCCO1)c1cnn2c1NC(c1ccccc1)CC2C(F)(F)F (stereo not given)	0.088	0.69	5	-16	0.67	-0.033	.	.
COC(=O)c1c(C)nc(C)c2c(=O)oc3ccccc3c12	1	.	4	2	.	-0.11	.	.
COc1cccc(Nc2nnc(SCC(=O)N3CCOCC3)s2)c1	.	-0.038	1	1	0.36	0.94	.	.
CN(C(=O)COC(=O)CNS(=O)(=O)/C=C/c1ccccc1)C1CCS(=O)(=O)C1 (stereo not given)	0.014	-1	-22	-34	0.015	0.12	.	.
Cc1ccc(Cl)cc1NC(=O)CC(O)(C(F)(F)F)C(F)(F)F	-4.2*	11*	-1	3	-2.5*	-2.4	16	-3.4
Cc1ccsc1-c1nc(CSCC(=O)N2CCN(c3ccccc3)CC2)c(C)o1	0.043	5*	4	4	-2.5*	1.9	-39*	?
COc1ccc(S(=O)(=O)N2CCCC(C(=O)N3CCCCCC3)C2)cc1 (stereo not given)	0.12	-0.064	8	5	0.11	-0.021	.	.
Cc1ccc(-c2nnc(Nc3ccccc3)c3ccccc23)cc1S(=O)(=O)NCC1CCCO1 (stereo not given)	.	.	.	.	.	0.24	.	.
CCCCOc1ccc(CNn2c(C)nc3ccccc3c2=O)cc1	.	-0.48	6	6	0.0013	-0.35	.	.
O=C(CCn1c(=O)oc2ccccc21)NCCN1CCc2ccccc2C1	-0.12	3.3*	6	-9	0.41	0.64	-7.5	-30
C=CCn1c(Br)nc2c1c(=O)n(C)c(=O)n2C	0.24	-0.39	13	-13	-0.35	0.41	.	.
O=C1c2cccc3c(N4CCCCC4)ccc(c23)C(=O)N1c1ccccn1	-0.57	78*	-1	17	-1.5	-0.16	775*	819*
CCOc1ccc(-c2nnc3sc(COc4ccc(C)cc4)nn23)cc1	-0.74	0.3	-5	9	0.0024	0.52	.	.
CC(=O)Nc1c(-c2ccccc2)nc2ncccn12	0.53	-0.49	-22	20	0.13	-0.066	.	.
O=C(CCCCCn1c(=O)[nH]c2ccccc2c1=O)N1CCN(Cc2ccc3c(c2)OCO3)CC1	0.29	3.7*	9	4	-1.3	1.6	-13	-35
CCOC(=O)Cn1c(S(=O)(=O)Cc2cccc(F)c2)nc(-c2ccccc2)c1-c1ccccc1	.	.	.	.	.	0.37	.	.
SMILES	D1 mod	M1 agonist	FXIa mix inh	FXIIa mix inh	M1 antagonist	DAT uptake mod	M1 agonist conf	M4 ag counter
Cc1nc2[nH]c(=O)c3c(n2n1)NC1=C(C(=O)CC(C)(C)C1)C3c1ccc(F)cc1 (stereo not given)	-0.097	3.8*	6	2	0.0033	-0.49	9.9	4.3
CCCCC1=CC2=CC(=O)C(C)(OC(=O)c3cnc4ccccc4n3)C(=O)C2=CO1 (stereo not given)	.	.	.	.	.	0.15	.	.
O/N=C1\CCc2cc(Cl)ccc21	.	5.5*	.	.	-0.15	-0.022	4.9	-7.3
CCCCNC(=O)C1CCN(c2nc(OC)nc(OC)n2)CC1	.	.	.	.	.	1.8	.	.
c1ccc(N2CCN(c3nnc(Cc4cccnc4)c4ccccc34)CC2)nc1	.	3.6*	3	-21	-2.9	0.26	-12	?
COc1ccc(/C=N\NC(=O)COc2ccc(C(C)(C)C)cc2)cc1Cn1nc(C)cc1C	.	.	.	.	.	-0.25	.	.
O=C(Nc1ccccc1)NC1(C(=O)NCCCN2CCOCC2)CCCCC1	0.16	4*	2	5	1.1	-1.3	?	-58
COc1ccc2cc(C(=O)NCc3ccco3)c(=Nc3ccc(C(=O)O)cc3)oc2c1	1.8	2.7*	8	7	-0.02	1.5	?	-68
CC(C)OCCCNc1ncnc2c1[nH]c1ccccc12	-3	3.2*	9	7	-4.3*	1.4	1.9	?
O=C(c1cccs1)c1ccc(-c2cccs2)s1	-0.016	-0.16	-14	4	-0.73	-0.1	.	.
Cc1cc2ncn(C3CC(=O)N(Cc4ccccc4)C3=O)c2cc1C (stereo not given)	-0.39	5.8*	0	-2	-0.59	-0.071	?	-18
CC(C)[C@H](NC(=O)NCc1cccs1)C(=O)O	-0.3	-0.0091	1	10	0.1	-0.27	.	.
N#C/C(=C\c1ccc(O)c(O)c1)S(=O)(=O)c1ccccc1	0.041	22*	2	3	0.52	-2.6*	33	15
COc1ccccc1N1CCN(c2ncnc3nc[nH]c23)CC1	1.5	3*	5	2	0.01	0.26	?	-40
COc1ccc(CCNS(=O)(=O)c2ccc(OC)cc2)cc1	.	.	.	.	.	1.1	.	.
COCC(C)n1c(C)cc(C(=O)CSc2nc3ccccc3c(=O)[nH]2)c1C (stereo not given)	.	2.8*	0	2	0.74	-0.67	-15	-21
COC(=O)c1ccc(CSc2nc3ccccc3c(=O)n2CC(C)C)o1	.	.	.	.	.	-0.12	.	.
CC1CCN(S(=O)(=O)N2CCC(C(=O)NCCN3CCOCC3)CC2)CC1	.	.	.	.	.	0.49	.	.
COc1cc(OC)cc(C(=O)NCC(=O)OC2CCOC2=O)c1 (stereo not given)	-0.66	-0.95	4	2	0.55	0.87	.	.
